Bioassay records deposited in PubChem BioAssay by National Center for Advancing Translational Sciences (NCATS).
In the library only some 10% were active in any assay of this set; here they are far more common.
HEK cytotox = cytotoxic compounds in HEK 293 cells; HEK 293 viability, ATP luminescence (CellTiter-Glo), 48-72 h; Potency, µM (doses to about 115 µM), for inactives: at the highest dose activity change, negative = cytotoxicity, most hits filed as inhibitors; 94,000 compounds, 6.6% hits; further: on the % scale 0 is the no-effect control and ±100 the full control effect; nearly all actives have a fitted effect of over 60% in size
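Pintool-delivered compounds were incubated with HEK 293 cells (250 cells/well) at 37 degree Celsius for 48 or 72 hr. ATP-dependent luminescence (CellTiter-Glo) then reported remaining viable cells.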
Luciferase inh = inhibitors of firefly (Photinus pyralis) luciferase; P08659; purified P. pyralis luciferase, luminescence, biochemical; Potency, µM (titrated, usually from 115 µM), actives largely listed as inhibitors; 76,000 compounds, 2.5% hits; further: on the % scale 0 is the no-effect control and ±100 the full control effect; nearly all actives have a fitted effect of over 65% in size
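Biochemical qHTS: compound (6-point titration) added to 10uM D-luciferin plus 10uM ATP in Tris acetate pH 7.5 buffer with Mg, Tween-20 and BSA, then purified enzyme at 10nM; light output imaged.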
hNpr1 antagonist = antagonists of human natriuretic peptide receptor Npr1; AID 1347048; 76,000 compounds, 1.6% hits; HEK293 hNpr1 GloSensor cGMP, ANP-stimulated luminescence; Potency, µM (series often up to 46.3 µM), for the others: top-dose activity change, negative = inhibition, usual class: inhibitors; P16066; calls by dose curve; further: on the % scale 0 is the no-effect control and ±100 the full control effect; nearly all actives have a fitted effect of over 60% in size
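Compound pre-incubated 30 min at room temperature on GloSensor-loaded HEK293 cells stably carrying hNpr1 and the pGS-40F cGMP biosensor. Stimulation uses hNppA at 0.1 nM final; luminescence is taken at baseline and 20 min post-agonist.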
3T3 cytotox = cytotoxic compounds in NIH 3T3 cells | NIH 3T3 viability, CellTiter-Glo ATP luminescence, 48-72 h | Potency, µM (top dose mostly 96.7 µM), for inactives: at the top dose activity change, negative = cytotoxicity, hits mostly inhibitors | 94,000 compounds, 4.3% hits | AID 1345082; further: on the % scale 0 is the no-effect control and ±100 the full control effect; nearly all actives have a fitted effect of over 55% in size
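Cells were seeded at 400 per well, treated with pin-transferred compound, and kept 48 or 72 hr at 37 °C before CellTiter-Glo addition and luminescence imaging of cellular ATP.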
GPT2 inh = GPT2 alanine aminotransferase inhibition; Q8TD30; Recombinant GPT2, coupled pyruvate oxidase/HRP Amplex Red fluorescence; Potency, µM (top dose mostly 57.7 µM), without a hit: top-dose activity change, negative = inhibition, hits mostly inhibitors; 100,000 compounds, 0.25% hits; AID 1671188; further: on the % scale 0 is the no-effect control and ±100 the full control effect; nearly all actives have a fitted effect of over 60% in size
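Fluorescence read-out: pyruvate from GPT2 turnover coupled to pyruvate oxidase, HRP and Amplex Red (0.2mM ThPP, 0.2U/mL PO and HRP, 50uM Amplex final). Substrates 250uM a-KG, 2mM L-alanine; enzyme 10ng/uL; 30 min RT.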
Npr1 antag conf = confirmation of human Npr1 natriuretic peptide receptor antagonists | shares compounds with hNpr1 antagonist | 1,400 compounds, 76% hits | Potency, µM (highest dose often 57.6 µM), inactives show at the top dose activity change, negative = inhibition, usual class: inhibitors | HEK293 hNpr1 cGMP GloSensor luminescence, ANP-stimulated; calls by dose curve; further: nearly all actives have a fitted effect of over 70% in size
Npr2 selectivity = hNpr2 antagonism, selectivity versus Npr1. HEK293 hNpr2 GloSensor cGMP luminescence, CNP-stimulated. shares compounds with hNpr1 antagonist. 1,400 compounds, 67% hits. AID 1347046. Potency, µM (top dose mostly 57.6 µM), for the others: top-dose activity change, negative = inhibition, usual class: inhibitors; calls by dose curve; further: nearly all actives have a fitted effect of over 70% in size
Target sequence (P20594 whole entry, looked up): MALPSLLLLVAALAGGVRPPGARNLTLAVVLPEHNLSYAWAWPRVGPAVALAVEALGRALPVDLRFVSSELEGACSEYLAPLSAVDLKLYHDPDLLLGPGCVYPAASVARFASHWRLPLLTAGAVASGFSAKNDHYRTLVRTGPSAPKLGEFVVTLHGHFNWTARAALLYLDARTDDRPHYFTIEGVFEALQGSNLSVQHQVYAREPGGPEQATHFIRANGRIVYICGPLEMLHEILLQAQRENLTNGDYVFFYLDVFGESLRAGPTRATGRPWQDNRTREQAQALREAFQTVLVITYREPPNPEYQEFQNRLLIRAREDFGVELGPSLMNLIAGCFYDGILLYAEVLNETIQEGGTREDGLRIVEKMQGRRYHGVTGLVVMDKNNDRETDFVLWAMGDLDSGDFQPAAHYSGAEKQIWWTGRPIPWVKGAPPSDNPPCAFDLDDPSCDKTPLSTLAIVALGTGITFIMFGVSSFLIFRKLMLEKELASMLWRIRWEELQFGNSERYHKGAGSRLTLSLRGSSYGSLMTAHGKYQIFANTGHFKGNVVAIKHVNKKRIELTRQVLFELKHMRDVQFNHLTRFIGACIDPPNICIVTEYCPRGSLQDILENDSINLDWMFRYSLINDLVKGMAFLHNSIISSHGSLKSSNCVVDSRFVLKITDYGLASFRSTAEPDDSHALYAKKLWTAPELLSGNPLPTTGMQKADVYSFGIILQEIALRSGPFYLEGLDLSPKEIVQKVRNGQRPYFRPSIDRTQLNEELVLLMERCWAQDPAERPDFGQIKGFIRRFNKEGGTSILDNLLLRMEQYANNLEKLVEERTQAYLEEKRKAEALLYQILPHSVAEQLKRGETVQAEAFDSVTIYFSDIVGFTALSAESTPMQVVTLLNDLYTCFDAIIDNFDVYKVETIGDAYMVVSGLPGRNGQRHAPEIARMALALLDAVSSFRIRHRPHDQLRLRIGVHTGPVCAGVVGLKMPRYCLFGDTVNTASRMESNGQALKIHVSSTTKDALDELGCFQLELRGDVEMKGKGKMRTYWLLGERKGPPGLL
FLuc inh counter = FLuc enzyme inhibition, Npr1 counter-screen | shares compounds with hNpr1 antagonist | purified FLuc enzyme, luminescence, Km substrate | Potency, µM (top dose mostly 57.6 µM), inactives show at the highest dose activity change, negative = inhibition, usual class: inhibitors | 1,400 compounds, 0.7% hits; further: 0% is about no effect
GloSensor ctrl = reduces cGMP signal in GloSensor control cells | shares compounds with hNpr1 antagonist | HEK293 GloSensor cGMP, SNP-stimulated, luminescence | Potency, µM (top dose mostly 57.6 µM), for inactives: at the highest dose activity change, negative = inhibition, most hits filed as inhibitors | 1,400 compounds, 69% hits | AID 1347051; calls by dose curve; further: on the % scale 0 is the no-effect control and ±100 the full control effect; nearly all actives have a fitted effect of over 70% in size
* marks the source's active call; other numbers are inactive results; i = inactive; ? = inconclusive; / = no result given; ! = repeats disagree; [ ] = another dose, or the depositor's remark. Unless noted, the call rests on the fitted dose curve; in most records, active means well fitted curve in the direction sought with a large enough effect; inconclusive means small, poorly fitted or top-dose-only effect, or another doubt; inactive means no such curve, though single readings can be large; an effect the other way counts as inactive or inconclusive. Potency means the concentration at half of the fitted maximal effect.

SMILES	HEK cytotox	Luciferase inh	hNpr1 antagonist	3T3 cytotox	GPT2 inh	Npr1 antag conf	Npr2 selectivity	FLuc inh counter	GloSensor ctrl
CCOC(=O)C1CCCN(C(=O)C2CCN(c3ccnc4ccnn34)CC2)C1 (centres undefined)	?	/	/	?	i	/	/	/	/
O=C(Nc1ccc(F)cc1)c1ccc2nc(-c3ccccn3)oc2c1	?	/	/	?	i	/	/	/	/
O=C1COc2ccc(-c3ccc(Cl)cc3)nc2CN1Cc1ccccc1	63µM*	i	?	?	-2%[88.5 µM]	31µM*	22µM*	3%[86.2 µM]	?
COc1ccccc1CN1CCc2nc(C(=O)Nc3cccc(C(F)(F)F)c3)oc2CC1	32µM*	i	?	28µM*	?	22µM*	24µM*	-8%	24µM*
COc1nccc(N2CCC(CC(=O)NCc3ccc(F)c(Cl)c3)CC2)n1	?	i	11µM*	?	-10%	24µM*	22µM*	3%	24µM*
Nc1nc(C2CC(O)C2)cc(N2CCC(Cc3ccc(F)cc3)CC2)n1 (centres undefined)	?	i	11µM*	16µM*	-1%	19µM*	19µM*	1%	12µM*
CN(C)c1ccc(C(=O)N2CCN(c3cc(-c4ccc(Cl)cc4)[nH]n3)CC2)cc1	?	i	13µM*	?	i	22µM*	22µM*	-8%	22µM*
O=C(c1ccccc1Cl)N1CCN(c2cc(-c3ccc(Cl)cc3)[nH]n2)CC1	?	i	7.9µM*	?	-14%	14µM*	14µM*	-5%	11µM*
CCOC(=O)[C@H]1C[C@]2(CCCCN(CCO)C2=O)N(C(=O)c2cccc(C#N)c2)[C@H]1c1ccco1	-27%	/	/	?	/	/	/	/	/
COc1ccc(C2Cn3nnc(-c4nc(C(C)(C)C)no4)c3CO2)cc1 (centres undefined)	?	i	?	?	?	22µM*	?	0%	-18%
O=C(N[C@H]1CO[C@H]2[C@@H]1OC[C@@H]2Nc1nccc(C2CCCC2)n1)c1ccccc1	63µM*	i	28µM*	-46%[174 µM]	3%[88.5 µM]	35µM*	35µM*	-7%[86.2 µM]	40µM*
O=C1COc2ccc(-c3cccc(O)c3)nc2CN1Cc1ccc(C(F)(F)F)cc1	?	i	-18%[70.6 µM]	?	-3%[88.5 µM]	/	/	/	/
CC(C)NC(=O)N[C@H]1C[C@@H](Cc2cc(CN3CCN(c4ccccc4)CC3)on2)C1(C)C	?	i	11µM*	?	-13%	19µM*	19µM*	0%	17µM*
O=C(NCc1ccccc1Cl)C1(c2ccc(Cl)cc2)CCOCC1	?	/	/	-24%	/	/	/	/	/
COc1ccc2c(c1)OC[C@@H]1CN(CCC#N)C(=O)CCN(C(=O)CC(C)C)[C@H]21	-19%	/	/	?	/	/	/	/	/
CC1(COCC2CC2)COc2ccc(C(=O)Nc3cccnc3)cc2N1 (centres undefined)	?	?	?	-24%[138 µM]	?	-30%[86.2 µM]	-26%[86.2 µM]	-18%[86.2 µM]	-21%[86.2 µM]
CCCC(O)CN1CCC(=O)N(C)Cc2cc(F)ccc21 (centres undefined)	?	/	/	-11%	/	/	/	/	/
COCc1cc(C[C@@H]2C[C@H](NS(C)(=O)=O)C2(C)C)no1	3%[172 µM]	i	4%[70.6 µM]	5%[138 µM]	2%[88.5 µM]	/	/	/	/
CC1=NS(=O)(=O)N(C)C=C1C(=O)OCc1nc(-c2ccc(Br)cc2)no1	?	i	10µM*	?	?	11µM*	14µM*	-12%	11µM*
O=C(Nc1ccncn1)[C@@H]1C[C@@H](c2ccc(F)cc2)N(CCOc2ccccc2)C1	?	i	?	?	-1%[88.5 µM]	/	/	/	/
CC(C(=O)N1CCCN(c2cc(-c3ccccc3)[nH]n2)CC1)c1ccccc1 (centres undefined)	?	i	-19%	?	?	/	/	/	/
COc1ccc(CN2CC3(C2)C(=O)Nc2ccccc23)cc1	?	/	/	?	i	/	/	/	/
O=C(Nc1ccc(F)c(F)c1)c1cc2n(n1)CC(c1ccc(Br)cc1)OC2 (centres undefined)	?	i	?	?	-6%	24µM*	?	0%	?
O=C([C@H]1CCCN1C(=O)c1ccc(C(F)(F)F)cc1)N1CCC(N2CCOC2=O)CC1	0%	/	/	i	i	/	/	/	/
FC(F)(F)c1cccc(C2=NOC3(CCCN(Cc4cccc5ccccc45)C3)C2)c1 (centres undefined)	?	i	8%	?	i	/	/	/	/
SMILES	HEK cytotox	Luciferase inh	hNpr1 antagonist	3T3 cytotox	GPT2 inh	Npr1 antag conf	Npr2 selectivity	FLuc inh counter	GloSensor ctrl
CC(=O)SCC(=O)c1ccc(NS(=O)(=O)c2ccc(OCCCN(C)C)cc2)nc1	/	/	/	/	i	/	/	/	/
O=C(CCc1c[nH]c2ccccc12)N1CCC2(CC1)CC(Cc1nc(C3CC3)no1)CCO2 (centres undefined)	?	i	-19%	?	?	/	/	/	/
C[C@@H]1C(=O)O[C@H]2[C@H]1CC[C@@]1(C)Cc3sc(NC(=O)CCC(=O)O)nc3[C@@H](C)[C@H]21	1%[172 µM]	?	-17%[70.6 µM]	-4%[174 µM]	i	/	/	/	/
CCc1ncc2c(=O)n(Cc3ccc(OC)cc3)ccn12	?	i	10µM*	-26%	-11%	12µM*	12µM*	-3%	8.6µM*
O=C(COc1ccccc1)NCCn1cccc1-c1nc(-c2ccc3c(c2)OCO3)no1	-3%	?	-18%	2%	-28%	/	/	/	/
OC[C@@H]1CNC[C@H]1C1CCN(Cc2cccc(Cl)c2F)CC1	?	i	-5%	?	i	/	/	/	/
